# From PubChem BioAssay
# Values without a mark were called inactive. Calls of active or inactive are those of the source.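 Rule for the calls, unless noted: active = normalized viability below 100% at a tested concentration; inactive = the rest.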
# Test: ovarian cancer cell viability with rucaparib, profiling panel, oncology-focused library, rucaparib conditional (AID 1508598)
# Conditions: patient-derived ovarian cancer cells, CellTiter-Glo viability, 144 h; at 5 µM; OCI-P5x cells; with rucaparib 20 µM; hits give low values; 100% = cells with rucaparib alone
row,Compound,viability
1,CNC(=O)c1cc(COc2nnc(Nc3ccc(Cl)cc3)c3ccoc23)ccn1,103%
2,Nc1ccn([C@@H]2O[C@H](CO)[C@@H](O)C2(F)F)c(=O)n1,42.3% (active)
3,O=C(CCCCCCC(=O)Nc1ccc([C@H]2O[C@@H](CSc3nc(-c4ccccc4)c(-c4ccccc4)o3)C[C@@H](c3ccc(CO)cc3)O2)cc1)NO,21.1% (active)
4,CNC(=O)c1cc(Oc2ccc(NC(=O)Nc3ccc(Cl)c(C(F)(F)F)c3)c(F)c2)ccn1,80.9% (active)
5,CS(=O)(=O)N1CCc2c(-c3cnc(N)nc3)nc(N3CCOCC3)nc21,16% (active)

# Same assay, conditions: patient-derived ovarian cancer cells, CellTiter-Glo viability, 144 h; at 5 µM; OCI-P5x cells; without rucaparib; hits give low values
row,Compound,viability
1,CNC(=O)c1cc(COc2nnc(Nc3ccc(Cl)cc3)c3ccoc23)ccn1,109%
2,Nc1ccn([C@@H]2O[C@H](CO)[C@@H](O)C2(F)F)c(=O)n1,17.7% (active)
3,O=C(CCCCCCC(=O)Nc1ccc([C@H]2O[C@@H](CSc3nc(-c4ccccc4)c(-c4ccccc4)o3)C[C@@H](c3ccc(CO)cc3)O2)cc1)NO,108%
4,CNC(=O)c1cc(Oc2ccc(NC(=O)Nc3ccc(Cl)c(C(F)(F)F)c3)c(F)c2)ccn1,121%
5,CS(=O)(=O)N1CCc2c(-c3cnc(N)nc3)nc(N3CCOCC3)nc21,16.9% (active)

# Test: viability rescue of complex I mutant cybrids, primary screen, cell-based, galactose medium, ATP luminescence (AID 1645843;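 active = z-score of at least 1.8 in each of two replicates, scored against plate mean and spread of sample wells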;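 note: positive z means more ATP and so rescue of galactose-driven cybrid death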)
# Conditions: complex I mutant cybrid cells, 72 h, hits give high values
row,Compound,z-score
1,Nc1ccn([C@@H]2O[C@H](CO)[C@@H](O)C2(F)F)c(=O)n1,-1.98
2,COc1cc2ncnc(Nc3cccc(Cl)c3)c2cc1OC,1.23
3,CC(=O)Oc1cc2c(s1)CCN(C(C(=O)C1CC1)c1ccccc1F)C2 (stereo not drawn),-1.04
